According to PubChem BioAssay AID588674 (Broad Institute, 2011):
About 1,800 (0.5%) of roughly 360,000 compounds were called active.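 How the source made its calls: active means mean inhibition of at least 75% with every replicate also reaching 75%; inconclusive means mean inhibition at least 75% but some replicate below; inactive means mean inhibition below 75%.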 The entries come from a sample that favours actives as a whole.

test: Shn3 3'UTR reporter decrease in osteoblasts – cell-based, Clone20 osteoblasts, firefly luciferase, set 2, Schnurri-3 inhibitor project, primary screen (AID 588674); details: Clone20 osteoblast Shn3 3'UTR firefly luciferase, 24 h; at 12.5 µM; active compounds read high;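 further: 0% = median of neutral control wells and 100% = pilot-screen positive control compound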

Question: With `Clc1ccc(Cl)c(Oc2ccc(Oc3nc(Cl)ccc3Cl)cc2)n1` as the molecule, how does the inhibition read?
Answer: Its inhibition is -2.29% (inactive).

Question: Which inhibition does the source give for `C/C(CC1CC(C)(C)OC1=O)=N/Nc1nc(-c2ccccc2)cs1` (configuration not stated) here?
Answer: The inhibition was -73.7% (inactive).

Question: Which inhibition does the source give for `O=C(NNc1ccccc1Cl)C(O)(c1cccc(C(F)(F)F)c1)c1cccc(C(F)(F)F)c1` here?
Answer: Its inhibition is 20.3% (inactive).

Question: For `Oc1c(CN2CCCC2)cc(COCc2ccccc2)c2cccnc12`, which inhibition is on record?
Answer: Its inhibition is 86% (active).

Question: Which inhibition does the source give for `Cc1cc(C)n(CCC(=O)N2CCN(S(=O)(=O)c3ccc(C)c(C)c3)CC2)n1` here?
Answer: Its inhibition is -21.5% (inactive).

Question: With `CN(C)C(=O)c1ccc2c(c1)C1C3CCC(C3)C1C(c1ccccc1)N2` (configuration not stated) as the molecule, how does the inhibition read?
Answer: Its inhibition is -19.2% (inactive).

Question: Which inhibition does the source give for `COc1ccc(CC(N)c2csc(NC(=O)NC(c3ccccc3)c3ccccc3)n2)cc1` (configuration not stated) here?
Answer: The inhibition was 80.7% (inactive).

Question: Which inhibition does the source give for `Cc1cc(-c2n[nH]c(=S)n2/N=C/C(Br)=C/c2ccccc2)n[nH]1` here?
Answer: Its inhibition is 90.7% (active).

Question: With `C=CCSc1nc(N)cc(=O)[nH]1` as the molecule, how does the inhibition read?
Answer: Its inhibition is 15.2% (inactive).

Question: With `Cc1ccc(C)c(NC(=O)CSc2nnc(Cc3cccn3C)n2-c2ccc(F)cc2)c1` as the molecule, how does the inhibition read?
Answer: The inhibition was 7.47% (inactive).

Question: With `Cc1ccc(C)c(N2CCN(C(=O)CCCCCn3c(=S)[nH]c4ccc(N5CCOCC5)cc4c3=O)CC2)c1` as the molecule, how does the inhibition read?
Answer: Its inhibition is 87.2% (active).

Question: Which inhibition does the source give for `CN1OC[C@@H]2CN(C(=O)c3cccc4ccccc34)[C@H](c3ccc(N4CCCCC4)cc3)C[C@@H]21` here?
Answer: The inhibition was -9.07% (inactive).

Question: Which inhibition does the source give for `O=C(/C=C/c1ccc([N+](=O)[O-])cc1)NCCSCc1ccco1` here?
Answer: Its inhibition is -1.26% (inactive).

Question: For `CC(=O)N1CCCc2cc(S(=O)(=O)CCC(=O)N3CCN(c4ccccc4)CC3)ccc21`, which inhibition is on record?
Answer: The inhibition was -3.7% (inactive).

Question: Which inhibition does the source give for `CNC(=O)c1nnn(-c2ccccc2)c1C(=O)NC` here?
Answer: Its inhibition is -6.31% (inactive).

Question: With `Cc1ccc(Cc2c(-c3ccco3)nc3ccc(Cl)cn23)cc1` as the molecule, how does the inhibition read?
Answer: Its inhibition is 2.12% (inactive).

Question: For `CC(=NNC(=S)N1CCCCCC1)c1ccccn1`, which inhibition is on record?
Answer: The inhibition was 95.3% (active).

Question: With `CCCCC(=O)NC(c1ccc(OC)c(OC)c1)c1ccc2cccnc2c1O` (configuration not stated) as the molecule, how does the inhibition read?
Answer: Its inhibition is 87.9% (active).

Question: For `CCOC(=O)C1=CCC(c2ccc(F)cc2)N(S(=O)(=O)c2ccc(C)cc2)C1` (configuration not stated), which inhibition is on record?
Answer: Its inhibition is 10.7% (inactive).

Question: For `COc1ccc(C(c2nnnn2C2CCCC2)N2CCN(C/C=C/c3ccccc3)CC2)cc1` (configuration not stated), which inhibition is on record?
Answer: The inhibition was 16.4% (inactive).

Question: With `Cn1c2ccc(F)cc2c2nnc(NN)nc21` as the molecule, how does the inhibition read?
Answer: The inhibition was -1.82% (inactive).

Question: With `COc1ccccc1NC(=S)N1CCN(C(c2ccccc2)c2ccccc2)CC1` as the molecule, how does the inhibition read?
Answer: The inhibition was 13.3% (inactive).

Question: For `CC(=O)Nc1ccc(NC(=O)CC2CCCC2)cc1`, which inhibition is on record?
Answer: Its inhibition is -25.4% (inactive).

Question: With `Cc1ccc(/C=N/NC(=O)C2=NNC(c3ccccc3)(c3ccccc3)C2)c(O)c1` as the molecule, how does the inhibition read?
Answer: The inhibition was 88.2% (active).

Question: With `COc1cc(NC(=O)C2=C(C)OCCS2)c(Cl)cc1C(=O)NCCCN1CCCC(C)C1` (configuration not stated) as the molecule, how does the inhibition read?
Answer: Its inhibition is -6.28% (inactive).

Question: With `O=C(O)C1C2C=CC(O2)C1C(=O)Nc1ccccn1` (configuration not stated) as the molecule, how does the inhibition read?
Answer: The inhibition was 1.15% (inactive).

Question: For `OCc1n[nH]c(CO)n1`, which inhibition is on record?
Answer: The inhibition was -14.1% (inactive).
